Inconclusive results are not listed. Calls of active or inactive are those of the source. Calls come from the whole dose curve; as a rule, active = well fitted cell-killing curve with a large enough effect in the repeat runs; inconclusive = weak or mixed curves; inactive = flat fitted curve, though single readings scatter.
Experiment: qHTS RealTime-Glo MT Cell Viability Assay in HepG2 cells - 32 hour (AID 1224877); note: nearly all actives have a fitted effect of over 55% in size
Settings: RealTime-Glo luminescence; series mostly up to 76.8 µM; activity change, negative = cytotoxic: at the top concentration
Source text: U.S. Tox21 Program National Center for Advancing Translational Sciences [NCATS] NIH Chemical Genomics Center [NCGC] U.S. Environmental Protection Agency [EPA] National Institutes of Environmental Health Sciences [NIEHS] National Toxicology Program [NTP] U.S. Food and Drug Administration [FDA] Tox21 Assay Overview: Measure of cell viability is critical in the cell-base assay. Analysis of cell viability is necessary for the characterization of cell responses to cytotoxic drugs and environmental stress. A RealTime-Glo MT Cell Viability Assay to monitor cell viability in real time of continues cell culture during 40 hours of compound treatment was used to screen Tox21 10K library compounds in HepG2 cells. The RealTime-Glo MT Cell Viability Assay is a nonlytic, homogeneous, bioluminescent method to measure cell viability in real time using a simple, plate-based method. The assay involves adding NanoLuc luciferase and a cell-permeant prosubstrate to cells in culture. Viable cells reduce the proprietary prosubstrate to generate a substrate for NanoLuc luciferase. This substrate diffuses from cells into the surrounding culture medium, where it is rapidly used by the NanoLuc Enzyme to produce a luminescent signal. The signal correlates with the number of viable cells, making the assay well suited for cytotoxicity studies.
Tox21 Assay Protocol Summary: The mixture of HepG2 cell suspension and reagents were dispensed at 600cells/6 ul/well in 1536-well tissue culture treated black solid bottom plates using a Multidrop dispenser. After the assay plates were incubated at a 37 C/5% CO2 incubator for 5 hours, 23 nL of compounds dissolved in DMSO, positive and negative controls was transferred to the assay plate by a pintool work station. The plates were incubated at 37 C for 40 hours. The luminescence intensity were measured at 0h, 8h, 16h, 24h, 32h and 40h time points using ViewLux plate reader during compound treatment.
% is set by controls: 0 for no effect and ±100 for the full control effect; potency is the fitted concentration of half-maximal effect.

| SMILES | activity change, negative = cytotoxic | Potency |
| --- | --- | --- |
| CN(C)CCOC(c1ccccc1)c1ccc(Br)cc1 (stereo not given) | -18.4% [at 35.3 µM] (inactive) | – |
| CCC(Cl)CCC(Cl)C(Cl)CC(Cl)C(Cl)C(Cl)CCl (stereo not given) | -3.55% (inactive) | – |
| NCc1ccccc1Sc1ccccc1CO | 2.65% [at 35.3 µM] (inactive) | – |
| CCn1cc(C(=O)O)c(=O)c2cnc(N3CCNCC3)nc21 | 0.262% [at 35.3 µM] (inactive) | – |
| Cc1ccc(N=Nc2c(O)c(C(=O)O)cc3ccccc23)c(S(=O)(=O)O)c1 | -14.5% [at 35.3 µM] (inactive) | – |
| O=C(O)c1ccccc1Cl | 0.845% (inactive) | – |
| O=C(O)C1(C(=O)O)CCC1.[NH2-].[NH2-].[Pt+2] | 2.53% [at 35.3 µM] (inactive) | – |
| Cc1ccc(C(C)OC(=O)C2(C)CCC(C(=O)O)C2(C)C)cc1 (stereo not given) | 2.58% [at 35.3 µM] (inactive) | – |
| CCCCC | -2.08% (inactive) | – |
| Clc1ccc2c(c1)CCc1cccnc1C2=C1CCNCC1 | – | 26.8 µM (active) |
| Cc1ccc(C(=O)Oc2ccc(C(O)CNC(C)(C)C)cc2OC(=O)c2ccc(C)cc2)cc1 (stereo not given) | – | 23.9 µM (active) |
| COC(C)(C)CCO | 0.308% (inactive) | – |
| O=C1OC(CN2CCOCC2)CN1/N=C/c1ccc([N+](=O)[O-])o1 (stereo not given) | 2.48% [at 35.3 µM] (inactive) | – |
| CN(C)c1ccc(CCO)cc1 | -4.73% (inactive) | – |
| Cc1cccc(C)c1NC(=O)CN(CC(=O)O)CC(=O)O | 2.22% [at 35.3 µM] (inactive) | – |
| Cc1cc(C(=O)O)ccc1[N+](=O)[O-] | 0.988% (inactive) | – |
| O=C1[C@H]2CCCC[C@H]2C(=O)N1CCCCN1CCN(c2nsc3ccccc23)CC1 | -3.51% [at 35.3 µM] (inactive) | – |
| CCC(C)O (stereo not given) | 3.28% (inactive) | – |
| CCOC(=O)Cc1cccc2ccccc12 | -1.91% (inactive) | – |
| C[C@H]1C[C@H]2[C@@H]3CCC4=CC(=O)C=C[C@]4(C)[C@@]3(Cl)[C@@H](O)C[C@]2(C)[C@@]1(O)C(=O)CO | -13.5% [at 35.3 µM] (inactive) | – |

| SMILES | activity change, negative = cytotoxic | Potency |
| --- | --- | --- |
| CCCOC(C(=O)OC1CCN(C)CC1)(c1ccccc1)c1ccccc1 | -20.9% [at 35.3 µM] (inactive) | – |
| CCCCCCCCCCCCN1CCCCCC1=O | -11.6% (inactive) | – |
| c1ccc(-c2ccccn2)nc1 | 0.0441% (inactive) | – |
| O=C(O)c1ccco1 | 2.55% (inactive) | – |
| CCC(C)c1cc(C(C)(C)C)c(O)c(C(C)(C)C)c1 (stereo not given) | 0.886% (inactive) | – |
| CC(=O)c1ccc2c(c1)N(CCCN(C)C)c1ccccc1S2 | -6.22% [at 35.3 µM] (inactive) | – |
| CCCC(=O)Nc1ccc(O)c(C(C)=O)c1 | 2.68% [at 35.3 µM] (inactive) | – |
| C/C=C/C(=O)CC | 0.591% [at 15.8 µM] (inactive) | – |
| COc1ccc2cccc(CCNC(C)=O)c2c1 | -1.58% [at 35.3 µM] (inactive) | – |
| CNC(=O)CN(CCN(CCN(CC(=O)[O-])CC(=O)NC)CC(=O)[O-])CC(=O)[O-].O.[Gd+3] | 0.63% [at 35.3 µM] (inactive) | – |
| O=[N+]([O-])c1ccc(NCCO)c(OCCO)c1 | -13.2% (inactive) | – |
| C/C(=C(\CCOP(=O)(O)O)SC(=O)c1ccccc1)N(C=O)Cc1cnc(C)nc1N | 2.64% [at 6.97 µM] (inactive) | – |
| C=CCOc1ccccc1OCC(O)CNC(C)C (stereo not given) | 0.813% [at 35.3 µM] (inactive) | – |
| O=C1CCC(=O)O1 | 1.94% (inactive) | – |
| O=S(c1cc(Cl)cc(Cl)c1O)c1cc(Cl)cc(Cl)c1O | -1.01% [at 35.3 µM] (inactive) | – |
| CC[N+]1(CC)CCC(=C(c2ccccc2)c2ccccc2)C1C (stereo not given) | -2.6% [at 35.3 µM] (inactive) | – |
| COc1cc2nc(N(C)CCCNC(=O)C3CCCO3)nc(N)c2cc1OC (stereo not given) | -2.12% [at 35.3 µM] (inactive) | – |
| O=C(OCCc1ccccc1)c1ccccc1 | 1.27% (inactive) | – |
| O=C(NCCO[N+](=O)[O-])c1cccnc1 | 1.58% [at 35.3 µM] (inactive) | – |
| CC(C)Nc1ccc(NC(C)C)c2c1C(=O)c1ccccc1C2=O | -14.3% [at 35.3 µM] (inactive) | – |

Reference: PubChem BioAssay (Tox21)
